Among the data in PubChem BioAssay AID2284174 (EPA ToxCast) are outcome values, retold here.

Inconclusive results are not listed. Activity calls are given as the source filed them. Rule for the calls: active = hit-call score of the fitted dose curve at least 0.9, where 1 is the maximum; inconclusive = response in the unintended direction; inactive = score below 0.9.

For the experiment, the target named is rat SKCa (Non-Selective), Kcnn1 (gene 54261) (UniProt P70606). Description: ERF_FR_IC_rKCNN1: Eurofins (ERF) Potassium Ion Channel [125I] Apamin Binding LeadHunter Assay for rat SKCa (Non-Selective). The protocol: ERF_FR_IC_rKCNN1 is a biochemical, single-readout assay that uses extracted gene-proteins in a cell-free assay. Measurements were taken 1 hour after chemical dosing in a 96-well plate. See SKCa (Non-Selective) Rat Potassium Ion Channel [125I] Apamin Binding Assay, Cerep.ERF_FR_IC_rKCNN1 is an assay component calculated from the ERF_FR_IC_rKCNN1 assay. It is designed to measure radioligand binding using a type of binding reporter as detected by scintillation counting with radiometry technology.Data from the assay component ERF_FR_IC_rKCNN1 was analyzed at the assay endpoint, ERF_FR_IC_rKCNN1, in the positive analysis fitting direction relative to DMSO as the negative control and baseline of activity. Using a type of binding reporter, loss-of-signal activity can be used to understand changes in binding as they relate to gene Kcnn1. To generalize the intended target to other relatable targets, this assay endpoint is annotated to the ion channel intended target family, where the subfamily is voltage gated (Potassium).
rat SKCa (Non-Selective), Kcnn1 (gene 54261), sequence (P70606 whole entry, looked up): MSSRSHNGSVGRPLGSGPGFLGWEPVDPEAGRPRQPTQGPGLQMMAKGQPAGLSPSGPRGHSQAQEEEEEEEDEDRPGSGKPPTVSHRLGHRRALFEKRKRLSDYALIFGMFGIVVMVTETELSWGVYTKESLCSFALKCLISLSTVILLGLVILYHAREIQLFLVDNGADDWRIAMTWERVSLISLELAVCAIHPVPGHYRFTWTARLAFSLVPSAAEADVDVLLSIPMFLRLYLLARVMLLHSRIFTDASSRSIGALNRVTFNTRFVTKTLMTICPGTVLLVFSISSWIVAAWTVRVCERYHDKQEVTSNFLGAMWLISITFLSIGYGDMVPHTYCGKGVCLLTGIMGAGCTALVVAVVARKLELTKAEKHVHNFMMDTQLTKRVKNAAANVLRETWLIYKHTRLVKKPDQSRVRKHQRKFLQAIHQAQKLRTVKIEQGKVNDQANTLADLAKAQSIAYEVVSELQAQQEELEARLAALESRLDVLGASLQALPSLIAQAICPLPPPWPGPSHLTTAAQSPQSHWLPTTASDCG
This assay measures binding of [125I]apamin to small conductance calcium-activated potassium channel sites [SKCa]. […] Membranes are filtered and washed 3 times and the filters are counted to determine [125I]apamin specifically bound. […]
For `CCCCC[C@H](O)CC(=O)CCc1ccc(O)c(OC)c1`, the result was inactive.
